Laboratory results taken from PubChem BioAssay AID588342 (National Center for Advancing Translational Sciences (NCATS), 2011).
Where “and” joins values, the source holds several entries; their conditions need not be identical. Identical values can stand only once. Out of some 360,000 compounds screened, about 25,000 (6.9%) were called active. Another 9% or so got no clear call; they are omitted. The sample as a whole holds a higher share of actives than the screen did. Unmarked numbers belong to inactive results. Calls come from the whole dose curve; as a rule, active = well fitted inhibition curve with a large enough effect; inconclusive = small, poorly fitted or top-dose-only effect; inactive = flat fitted curve, though single readings scatter.

target: Luciferin 4-monooxygenase (Photinus pyralis) (UniProt P08659); experiment: qHTS profiling assay for firefly luciferase inhibitor/activator using purifed enzyme and Km concentrations of substrates (counterscreen for miR-21 project); settings: purified FLuc, luminescence inhibition; series mostly up to 57.5 µM; activity change, negative = inhibition: at the top concentration; note: nearly all actives have a fitted effect of over 55% in size;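 for activity change, negative = inhibition: plate controls were vehicle for no effect and reference inhibitor for full effect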
Outline: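 Purified P. pyralis luciferase, 10 nM final, with Km-level 10 uM D-luciferin and 10 uM ATP in 50 mM Tris acetate pH 7.5, 10 mM Mg acetate, 0.01% Tween-20, 0.05% BSA; 6-point qHTS titration about 60 µM downward; luminescence read.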
Potency is the fitted concentration of half-maximal effect.

Sequence of Luciferin 4-monooxygenase (Photinus pyralis) (P08659 whole entry, looked up): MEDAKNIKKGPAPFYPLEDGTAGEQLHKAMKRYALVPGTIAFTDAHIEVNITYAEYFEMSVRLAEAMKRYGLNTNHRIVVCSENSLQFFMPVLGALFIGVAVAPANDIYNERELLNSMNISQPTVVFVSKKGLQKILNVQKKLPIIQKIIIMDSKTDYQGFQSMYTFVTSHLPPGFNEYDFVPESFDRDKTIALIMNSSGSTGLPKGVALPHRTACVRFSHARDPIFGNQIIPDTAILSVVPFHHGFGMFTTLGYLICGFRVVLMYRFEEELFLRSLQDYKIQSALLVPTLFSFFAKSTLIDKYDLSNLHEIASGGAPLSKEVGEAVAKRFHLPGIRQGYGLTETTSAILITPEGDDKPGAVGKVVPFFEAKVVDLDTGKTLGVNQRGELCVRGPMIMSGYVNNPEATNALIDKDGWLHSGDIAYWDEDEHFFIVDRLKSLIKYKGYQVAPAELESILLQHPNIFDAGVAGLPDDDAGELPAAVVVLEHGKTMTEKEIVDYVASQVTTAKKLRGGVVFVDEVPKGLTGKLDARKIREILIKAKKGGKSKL

| SMILES | activity change, negative = inhibition [%] | Potency |
| --- | --- | --- |
| O=C(CCNS(=O)(=O)c1ccc(Br)cc1)NCC1CCCO1 (stereo not drawn) | 3.61 |  |
| CCOCCCn1c(NN)nc2ccccc2c1=O | 4.5 |  |
| COCCNC(=O)CSc1c(C)cnc2c1c(=O)n(C)c(=O)n2C | -1.51 |  |
| COc1ccc(-c2nc(CN3CCC(C(=O)NCCN(CC(C)C)CC(C)C)CC3)c(C)o2)cc1OC | -5.23 |  |
| O=C(NCCCn1ccnc1)c1cc2c(s1)CCCC2 | -19.1 |  |
| O=C(CC(c1cccs1)N1Cc2ccccc2C1=O)Nc1ccc(F)cc1F (stereo not drawn) | -8.01 |  |
| O=C(NCc1ccccn1)c1cc2ccccc2oc1=O |  | 13.5 µM (active) |
| CCC1CN(S(=O)(=O)c2cc(-c3cc(C)no3)ccc2C)c2cc(C)ccc2O1 (stereo not drawn) | -4.43 |  |
| CC(=O)Nc1ccc(NC(=O)COc2ccc(-c3ccccc3)cc2)cc1 | -2.67 |  |
| CCS(=O)(=O)N1CCc2cc(C(=O)NCc3ccc(OC)cc3)ccc21 | 5.07 |  |
| CC1=C(C(=O)OCC2CCCCC2)C(c2c(F)cccc2Cl)CC(=O)N1 (stereo not drawn) | -1.11 |  |
| CC(C)(C)OC(=O)Nc1ccc([C@@H](NC(=O)OC(C)(C)C)C(=O)OC(C)(C)C)cc1 | 2.72 |  |
| O=C(Nc1ccc(NC(=O)c2ccc3c(c2)OCO3)cc1)c1cccc(Cl)c1 | -0.291 |  |
| CC(C)CN(C(=O)CSc1ncnc2sccc12)C1CCS(=O)(=O)C1 (stereo not drawn) | 3.7 |  |
| Cc1ccc2cc(C#N)c(SCC(=O)NCC3CCCO3)nc2c1C (stereo not drawn) | 1.51 |  |
| Cc1nc(CNS(=O)(=O)c2cccnc2)cs1 | 0.166 |  |
| CCOc1ccc(C(O)Cc2nc3ccccc3n2C)cc1 (stereo not drawn) | -11.3 |  |
| COC(=O)c1ccc(C2C3=C(Nc4nnnn42)c2ccccc2OC3)cc1 (stereo not drawn) |  | 6.01 µM (active) |
| CCC(C(=O)Nc1cccc(-c2nc3cccnc3s2)c1C)c1ccccc1 (stereo not drawn) | -0.908 |  |
| COC(=O)c1cccc(NS(C)(=O)=O)c1 | 0.196 |  |
| CCOC(=O)c1sc(NC(=O)c2ccncc2)nc1C |  | 19 µM (active) |

| SMILES | activity change, negative = inhibition [%] | Potency |
| --- | --- | --- |
| CCC(Oc1ccccc1C)C(=O)Nc1ccc(S(=O)(=O)Nc2cc(C)on2)cc1 (stereo not drawn) | 1.08 |  |
| O=[N+]([O-])/C=C1\CCCCCN1 | -0.667 |  |
| CC(=O)c1sc(N2C(=O)c3oc4ccccc4c(=O)c3C2c2ccc(C)cc2)nc1C (stereo not drawn) | 4.04 |  |
| CCOC(=O)C1CCCN(CCSc2ccc(C)cc2)C1 (stereo not drawn) | 0.266 |  |
| O=C(O)c1cscn1 | -0.163 |  |
| C/C(=N\NC(=S)Nc1ccc(C)cc1)c1cc2ccccc2o1 |  | 12 µM (active) |
| COc1cc(C(=O)N2CCN(c3ccc(Nc4ccc(C)cc4)nn3)CC2)cc(OC)c1OC | 1.35 |  |
| COCCNC(=O)COc1ccccc1C | -1.43 |  |
| Cc1cccc(CSc2ccc(-c3cccs3)nn2)c1 |  | 12 µM (active) and 8.49 µM (active) |
| CCOc1ccccc1NC(=O)CN1CCCN(Cc2cccc(Cl)c2)S1(=O)=O | -10.8 |  |
| COCCCNC(=O)c1ccc2c(c1)ncn2-c1ccccc1OC |  | inactive |
| CC(C)c1ccc(/C=C/C(=O)NNC(=O)c2cccnc2)cc1 |  | 12 µM (active) |
| CCN1CCc2nc3sc(C(=O)Nc4ccccc4OC(F)(F)F)c(N)c3cc2C1 | 0.475 |  |
| COc1cc(C(c2c(NC(=O)c3ccco3)sc(C)c2C)N2CCOCC2)cc(OC)c1OC (stereo not drawn) | -0.244 |  |
| COc1ccc(/C=N/N=C2/C(=O)Nc3ccccc32)cc1O |  | 19 µM (active) |
| CC(NC(=O)COC(=O)c1ccc2c(c1)OCO2)c1ccccc1 (stereo not drawn) | -5.33 |  |
| CCC1CCCCN1S(=O)(=O)Cc1ccccc1Cl (stereo not drawn) | -1.4 |  |
| CCCCn1cc(S(=O)(=O)c2ccc(OCC)cc2)c(=O)c2cc(OC)c(OC)cc21 | 0.657 |  |
| CC(=NCc1ccco1)c1c(C(F)(F)F)[nH]n(-c2nc3ccccc3s2)c1=O |  | 7.57 µM (active) |
| COc1ccc(-c2ccc(=O)n(CC(=O)Nc3ccc(Br)cc3F)n2)cc1 | 2.74 |  |
| CCOc1cccc(CC(=O)N2CCc3c([nH]c4ccccc34)C2c2ccc(OC)cc2)c1OCC (stereo not drawn) | -2.95 |  |

| SMILES | activity change, negative = inhibition [%] | Potency |
| --- | --- | --- |
| O=C(Cc1ccccc1)Nc1cccc(C(=O)N/N=C/c2ccco2)c1 | -27.1 |  |
| Cc1cc(C)c([N+](=O)[O-])cc1-c1ccc(/C=N/NC(=O)c2nonc2N)o1 | -5.62 |  |
| Cc1nccn1CC(=O)N/N=C/c1ccc(O)c(O)c1 | 0.875 |  |
| Fc1ccc(-n2ncc3c(Nc4ccc(Oc5ccccc5)cc4)ncnc32)cc1 | -2.7 |  |
| Cc1ccc(C(=O)Nc2ccc(C)c(S(=O)(=O)N(C)C)c2)s1 |  | 1.9 µM (active) |
| Cc1c(NC(=O)Nc2ccccc2Cl)sc(=S)n1C | -3.73 |  |
| CCc1ccc(NC(=O)c2nn(-c3ccc(C)cc3)c(=O)n(C)c2=O)cc1 | -1.09 |  |
| CCC(=O)N1CCc2cc(S(=O)(=O)NC(Cc3ccccc3)C(=O)NCc3ccccc3)ccc21 (stereo not drawn) | 5.1 |  |
| COc1ccc(-n2c(=O)c3sc4ccccc4c3n(CC(=O)Nc3cccc(C)c3)c2=O)cc1 | -12.3 |  |
| COc1ccc(-c2nnc3ccc(SCc4ccccc4)nn23)cc1 | 5.99 |  |
| COc1cc(/C=N/NC(=O)c2ccoc2C)ccc1OCCN1CCCCC1 | -1.73 |  |
| CCOC(=O)c1c(N)n(-c2cccc(C)c2C)c2nc3ccccc3nc12 | -3.45 |  |
| c1ccc(-c2noc(-c3cccs3)n2)nc1 |  | 3.01 µM (active) |
| Cc1nnc(NCc2ccccc2)c2c1nnn2Cc1ccc(F)cc1 | -6.01 |  |
| CC(Oc1ccccc1F)C(=O)NN (stereo not drawn) | 1.14 |  |
| COc1ccc(CCNC(=O)CCCCn2c(=O)c3ccccc3n(Cc3ccccc3)c2=O)cc1OC | 1.96 |  |
| COc1ccc(NC(=O)c2ccc3nc(C(C)C)oc3c2)cc1OC | -17.7 |  |
| Cc1ccc(Cl)cc1N(C)C(=O)C1CCCN(c2ncnc3onc(-c4ccc(F)cc4)c23)C1 (stereo not drawn) | 2.19 |  |
| Cc1ccc(NC(=O)CN(C)C(=O)c2ccc(Br)o2)cc1 | 0.27 |  |
| Nc1ccc(C(=O)N2CCN(S(=O)(=O)c3ccc(Cl)cc3)CC2)cc1[N+](=O)[O-] | -0.246 |  |
| COc1ccc(OCCCC(=O)NCCc2ccccc2)cc1 | 2.74 |  |
